Assay outcomes as filed in PubChem.
IL-1B inflam inh: qHTS for Inhibitors of Inflammasome Signaling: IL-1-beta AlphaLISA Primary Screen; THP-1 LPS/ATP IL-1B secretion, AlphaLISA, 16 h; active compounds read low; activity change, % at 57.5 µM; 4.7% of 360,000 active; AID 743279, 2014; in the data active = activity change below about -50%; inconclusive = mostly about -30% to -49%
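Secreted IL-1B measured by AlphaLISA bead assay after 16 h compound exposure of THP-1 cells; compounds (final up to 57.5 uM) added 1 h before LPS (250 ng/mL) and ATP (1.25 mM) stimulation; lower signal means less secretion.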
TDP1 inh: qHTS Assay for Inhibitors of Tyrosyl-DNA Phosphodiesterase (TDP1) | recombinant TDP1, AlphaScreen DNA substrate cleavage | Potency, µM (titrated, usually from 130 µM), for the others: at the highest dose activity change, negative = inhibition, actives largely listed as inhibitors | 0.28% of 350,000 active; also: potency is read from the fitted curve at half-maximal effect; nearly all actives have a fitted effect of over 40% in size
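Enzyme-compound mixtures sat 15 min at room temperature, followed by a 5 min reaction with 15 nM final substrate and 10 min with AlphaScreen beads. Recombinant human Tdp1 was used at 1 nM final.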
Six1-Eya2 inh: qHTS Assay for Inhibitors of the Six1/Eya2 Interaction; Homeobox protein SIX1 (Homo sapiens) + Protein phosphatase EYA2 (Homo sapiens), …; AlphaScreen GST-Six1/His-Eya2 binding, biochemical; active compounds read low; activity change, % (no concentration beside the values); 0.56% of 360,000 active; in the data active = activity change below about -65%; inconclusive = mostly about -30% to -63%
Target sequence (O00167 whole entry, looked up): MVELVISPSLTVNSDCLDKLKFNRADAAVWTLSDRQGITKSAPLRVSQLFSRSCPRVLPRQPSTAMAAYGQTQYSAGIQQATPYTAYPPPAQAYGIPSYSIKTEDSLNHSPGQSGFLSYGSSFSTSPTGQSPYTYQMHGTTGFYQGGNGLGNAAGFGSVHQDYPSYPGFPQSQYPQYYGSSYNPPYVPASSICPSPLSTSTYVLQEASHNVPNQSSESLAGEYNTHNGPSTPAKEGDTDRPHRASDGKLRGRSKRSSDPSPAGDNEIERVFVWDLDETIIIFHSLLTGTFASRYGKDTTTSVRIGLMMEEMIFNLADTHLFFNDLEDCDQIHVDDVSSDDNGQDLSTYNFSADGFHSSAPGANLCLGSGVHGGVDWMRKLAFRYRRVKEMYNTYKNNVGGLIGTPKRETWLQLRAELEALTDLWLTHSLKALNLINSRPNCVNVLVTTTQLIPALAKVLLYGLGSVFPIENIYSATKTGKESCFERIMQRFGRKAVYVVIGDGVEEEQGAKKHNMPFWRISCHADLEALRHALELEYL
Target sequence (Q15475 whole entry, looked up): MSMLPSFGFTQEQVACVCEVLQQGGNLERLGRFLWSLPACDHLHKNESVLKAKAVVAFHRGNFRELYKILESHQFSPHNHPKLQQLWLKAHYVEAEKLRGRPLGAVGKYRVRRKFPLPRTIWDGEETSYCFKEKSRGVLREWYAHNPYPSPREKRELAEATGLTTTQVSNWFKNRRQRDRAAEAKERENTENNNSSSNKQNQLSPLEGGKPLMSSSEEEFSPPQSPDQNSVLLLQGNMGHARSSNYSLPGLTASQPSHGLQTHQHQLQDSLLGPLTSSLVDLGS
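Six1/Eya2 binding was read as AlphaScreen signal after compounds were pinned into GST-Six1 plus His-tagged Eya2 (5X stock 250/500 nM) in pH 8.0 Tris/NaCl/TCEP buffer, beads added, then incubated 1 h, 37 C, dark.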
TDP1 cell noCPT: qHTS for Inhibitors of human tyrosyl-DNA phosphodiesterase 1 (TDP1): qHTS in cells in absence of CPT; AID 686978, 2013; Potency, µM (top dose mostly 46.2 µM), inactives show top-dose activity change, negative = growth inhibition, most hits filed as inhibitors; DT40 Tdp1-/- hTDP1 cells, no CPT, ATP luminescence, 48 h; 15% of 420,000 active; also: potency is read from the fitted curve at half-maximal effect; nearly all actives have a fitted effect of over 55% in size
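A cellular qHTS used chicken DT40 cells lacking endogenous Tdp1 but carrying stably transfected human TDP1. Compounds were applied without camptothecin, and cell growth kinetics were judged by ATP-dependent luminescence after ≥48 hr.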
TDP1 cell CPT: qHTS for Inhibitors of human tyrosyl-DNA phosphodiesterase 1 (TDP1): qHTS in cells in presence of CPT | Potency, µM (titrated, usually from 46.2 µM), inactives show at the top dose activity change, negative = growth inhibition, most hits filed as inhibitors | AID 686979, 2013 | chicken DT40 Tdp1-/-;hTDP1 cells + 20 nM CPT, ATP luminescence, 48 h | 12% of 420,000 active; also: potency is read from the fitted curve at half-maximal effect; nearly all actives have a fitted effect of over 55% in size
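Cell growth measured by CellTiter-Glo luminescence after a minimum 48 h, 37 C compound exposure with 20 nM CPT in Tdp1-knockout DT40 cells stably expressing hTDP1, seeded 400/well; qHTS titration format.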
CtBP-E1A inh: qHTS Assay for Inhibitors of the CtBP/E1A Interaction; AlphaScreen GST-E1A/His-CtBP binding, 1536-well; active compounds read low; activity change, % (concentration not given with the values); 0.49% of 340,000 active; AID 651724, 2012; in the data active = activity change below about -65%; inconclusive = mostly about -30% to -63%
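In 5 uL wells, 23 nL compound meets equimolar GST-E1A and His-CtBP (5X stock 125 nM each) for 2 h, 37 °C. Beads (5X, 50 ug/mL) then 1 h, 37 °C, dark.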
* = called active by the depositor; ? = inconclusive; / = not tested or not shown; [ ] = remark or other dose. An excerpt weighted towards active compounds, which were near 18% of everything screened. Unless noted, calls follow the shape of the dose curve; as a rule, active = well fitted curve in the direction sought with a large enough effect; inconclusive = small, poorly fitted or top-dose-only effect, or another doubt; inactive = no such curve, though single readings can be large; an effect the other way counts as inactive or inconclusive. % is scaled to controls: 0 for no effect and ±100 for the full control effect.

SMILES	IL-1B inflam inh	TDP1 inh	Six1-Eya2 inh	TDP1 cell noCPT	TDP1 cell CPT	CtBP-E1A inh
CCc1c(C)nc(SCCOc2ccc(OC)cc2)[nH]c1=O	35	4%	-10	?	?	3
CC1CCCN(C(=O)c2cccc(S(=O)(=O)N3CCCc4ccccc43)c2)C1 (configuration not stated)	-15	/	-2	10µM*	10µM*	5
COC(=O)c1[nH]c2ccc(Br)cc2c1NC(=O)CN1CCCc2ccccc21	-53*	6%	-17	18µM*	21µM*	-15
NC(Cc1ccc(Cl)cc1)c1csc(NC(=O)NCC2CCCCC2)n1 (configuration not stated)	0	/	0	8.2µM*	10µM*	-13
COc1cc(C(=S)N2CCOCC2)ccc1OC(=O)c1ccccc1	27	5%	-3	8%	-11%	4
CCN(CC)Cc1oc(CO)cc(=O)c1O	-7	50µM*	-4	-16%	1%	0
COc1ccc2c(c1)[N+](C)(C)C(C)(C)C=C2C	42	6%	-3	?	?	/
COc1ccc(S(=O)(=O)NCC(c2ccco2)N2CCN(c3ccc(F)cc3)CC2)cc1C (configuration not stated)	/	8%	/	23µM*	16µM*	/
CCCn1nc(C(=O)Nc2nc(-c3ccccn3)cs2)c2ccccc2c1=O	124	3%	-77*	2.3µM*	7.3µM*	-86*
COc1ccc([C@H]2/C=C\CN(S(=O)(=O)c3ccc(C)cc3)[C@@H](C)C(=O)N2Cc2ccc(F)cc2)cc1	26	/	0	?	18µM*	-3
CC(O)(c1ccc(F)c(F)c1)c1nc(/C=C/c2ccc(C(F)(F)F)cc2)cs1 (configuration not stated)	-20	/	6	?	?	5
COc1ccccc1CNC(=O)Cn1c(=O)nc(-c2ccccc2F)c2cc(Cl)ccc21	/	1%	/	6.5µM*	?	/
O=C1[C@H](Cc2ccccc2)NCCCC[C@@H](c2ccc(Cl)cc2)N1Cc1ccccc1	-53*	/	-10	13µM*	18µM*	-3
COc1ccc(/C=C2\SC(=O)N(CCNC(=O)Cn3[nH]c(=O)c4ccccc4c3=O)C2=O)cc1	21	0%	5	?	-7%	-1
COc1ccc(C(C(=O)NC(C)(C)C)N(Cc2ccc(C)cc2)C(=O)CCC(=O)Nc2cc(C)on2)cc1 (configuration not stated)	0	8%	-26	?	-39%	/
CCCCNC(=S)N1CCN(C(c2ccccc2)c2ccccc2)CC1	12	9%	-2	?	?	12
O=C1CCCC2=C1C(c1ccco1)Nc1ccc3ccccc3c12 (configuration not stated)	-13	?	?	18µM*	21µM*	0
CCC(C)NC(=O)CSc1nc2c(sc3ccccc32)c(=O)n1CCc1ccc(OC)c(OC)c1 (configuration not stated)	/	6%	/	-22%	2%	/
COc1cc(/C=C/C(=O)OCC(=O)Nc2ccc3c(c2)OCCO3)ccc1O	24	-1%	3	16µM*	?	-16
COc1ccc(CC2(CO)CCN(Cc3ccc4c(c3)CCO4)CC2)cc1	?	/	-16	-28%	-13%	-14
CC(=O)N[C@@H](CSC/C=C(\C)CC/C=C(\C)CC/C=C(\C)CCC=C(C)C)C(=O)O	/	7%	/	?	?	/
CCc1cc2c(SCC(=O)c3ccc(Cl)s3)ncnc2s1	-8	/	0	?	?	2
CC(C)C[C@H]1CNC(=S)N1CC1CCN(CC2CCCC2)CC1	14	/	1	-12%	-28%	-27
Cc1ccc(C)c(N2CCN(CCCNC(=O)CCn3c(=O)c4cccn4c4cccnc43)CC2)c1	4	7%	-8	?	?	-13
OB(O)c1cc2ccccc2o1	/	/	/	-16%	-9%	/
SMILES	IL-1B inflam inh	TDP1 inh	Six1-Eya2 inh	TDP1 cell noCPT	TDP1 cell CPT	CtBP-E1A inh
COCCCNC(=O)COc1cc2c(c3oc(=O)c(C)c(C)c13)CCC(C)(C)O2	-7	/	-6	2.1µM*	?	-10
Cc1c(C(=O)NCc2ccc(Cl)cc2)oc2ccc3c(c12)C(=O)CC(C)(C)O3	/	2%	/	15µM*	?	/
Cc1ccc(S(=O)(=O)NC(C)(C)CSc2nnc(Nc3ccccc3)s2)cc1	-8	4%	-8	?	23µM*	-5
O=[N+]([O-])c1cncn1CCN1CCOCC1	4	/	0	?	-15%	-1
Cn1ncc2c(NCc3ccccc3)nc(NCCCO)nc21	-25	2%	0	11%	-9%	0
COc1cc(C(=O)N(C)CC2CCN(CCc3cccc(C(F)(F)F)c3)CC2)ccc1C	-86*	0%	-4	?	?	-4
CCOC(=O)/C=C/C(=O)OCC(=O)Nc1cccc(Br)c1	-62*	-2%	11	?	-19%	-17
O=C(C1CC1)N1CCc2cc(S(=O)(=O)N3CCCc4ccccc43)ccc21	4	-1%	-1	15µM*	?	2
CCCc1cc(=O)oc2c(CNc3ccc(OCC)cc3)c(O)ccc12	0	/	-5	?	12µM*	-3
CN(Cc1ccco1)C(=O)C1CCC(=O)N(CCc2cccc(F)c2)C1 (configuration not stated)	13	2%	-10	?	?	-1
COC(=O)C1CCN(C(=O)c2cc(-c3ccco3)nc3ccccc23)CC1	22	/	-30	?	-25%	/
Cc1cccc(NC(=O)c2oc3ccc(S(=O)(=O)N(C)C4CCCCC4)cc3c2C)c1C	/	5%	/	8.2µM*	10µM*	/
CSc1nnc(CNS(=O)(=O)c2ccc(F)cc2)n1C	13	6%	1	11%	-4%	2
c1ccc(CCn2nnnc2C(c2cccnc2)N2CCN(c3nc4ccccc4s3)CC2)cc1 (configuration not stated)	-64*	4%	-6	11µM*	18µM*	6
